In PubChem BioAssay (NCATS) one finds Potency data, which are given here for 5 molecules.

Results filed as inconclusive are left out. Calls of active or inactive are those of the source. Calls come from the whole dose curve; as a rule, active = well fitted curve in the direction sought with a large enough effect; inconclusive = small, poorly fitted or top-dose-only effect, or another doubt; inactive = no such curve, though single readings can be large; an effect the other way counts as inactive or inconclusive.

The nature of experiment [1]: qHTS of pediatric cancer cell lines to identify multiple opportunities for drug repurposing: Primary screen for DAOY cells (AID 1347090). Note: nearly all actives have a fitted effect of over 55% in size. The method, boiled down:
(§1)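 Eight- or eleven-point concentration series, 48 h treatment at 37 degrees C in growth media; readout CellTiter-Glo luminescence. Potency and efficacy were taken from the concentration-response curves.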

Experiment [2] in a line: qHTS of pediatric cancer cell lines to identify multiple opportunities for drug repurposing: Primary screen for SJ-GBM2 cells (AID 1347091). In outline: as §1
The nature of experiment [3]: qHTS of pediatric cancer cell lines to identify multiple opportunities for drug repurposing: Primary screen for A673 cells (AID 1347092). Note: nearly all actives have a fitted effect of over 45% in size. The method, boiled down: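 48 h compound exposure, A673, 500-1,000 cells/well, 37 degrees C/5% CO2. MIPE: 11-point, 0.78 nM-46 µM; NPC: 8-point, 0.59 nM-46 µM (final). Readout CellTiter-Glo luminescence after 15 min RT.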
A short description of experiment [4]: qHTS of pediatric cancer cell lines to identify multiple opportunities for drug repurposing: Primary screen for TC32 cells (AID 1347089). Note: nearly all actives have a fitted effect of over 60% in size. The method, boiled down: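 In the primary qHTS, MIPE compounds were tested at 11 concentrations (0.78 nM to 46 µM) and NPC compounds at 8 (0.59 nM to 46 µM) on TC32 cells for 48 h. CellTiter-Glo luminescence gave viability.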

Experiment [5] can be described thus: qHTS of pediatric cancer cell lines to identify multiple opportunities for drug repurposing: Primary screen for SK-N-MC cells (AID 1347093). The method, boiled down:
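Metabolically active cells were quantified by ATP-dependent luminescence (CellTiter-Glo, 15 min at room temperature) following 48 h treatment. Cells had been plated at 500-1,000 per well and settled for 5 h beforehand.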
Potency is the fitted concentration of half-maximal effect.

For `CN1CCc2c(c3ccccc3n2Cc2ccc(C(=O)NO)cc2)C1`, the Potency in experiment [1] was 3720 nM (active); in experiment [2], 23500 nM (active); in experiment [3], 5900 nM (active).

Turning to `CN(C)CC(=O)N1CCC(c2ccc(NC(=O)c3ncc(C#N)[nH]3)c(C3=CCCCC3)c2)CC1`, the Potency result in experiment [4] was “inactive”. Besides, the Potency in experiment [2] was 18700 nM (active); in experiment [5] it was 1660 nM (active).

For `Nc1ncn([C@@H]2O[C@H](CO)[C@@H](O)[C@@H]2O)c(=O)n1`, in experiment [2], the Potency was 7430 nM (active).

In the case of `COc1ccc(C=Cc2cc(OC)c(OC)c(OC)c2)cc1NC(=O)[C@H](N)CO`, the Potency in experiment [4] was 41.5 nM (active); in experiment [1], 9.3 nM (active); in experiment [3], 9.3 nM (active); in experiment [5], 11.8 nM (active).

On to `COc1ccc(S(=O)(=O)Nc2cccnc2Nc2ccc(O)cc2)cc1`, for which the Potency is 8290 nM (active) in experiment [4], 23.5 nM (active) in experiment [2], 235 nM (active) in experiment [3] and 296 nM (active) in experiment [5].
